This is a sample that favours compounds with a hit; in the whole collection about 8.1% have one here.
ELG1 DNA repair = blocks ELG1-dependent DNA repair in HEK293T cells; HEK293T ELG1-luciferase reporter, luminescence, 16 h; DNA damage induced by 5-fluorouridine; Potency, µM (series often up to 46.1 µM), inactives show at the highest dose activity change, negative = inhibition, most hits filed as inhibitors; 330,000 compounds, 2.3% hits; also: % is scaled to controls: 0 for no effect and ±100 for the full control effect; nearly all actives have a fitted effect of over 55% in size
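5-Fluorouridine DNA damage + compound/DMSO, 2,000 cells/well, 16 h, 37 °C/5% CO2. ONE-Glo, 30 min RT, luminescence. Readout = decrease in reporter signal.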
SW480 rereplic = inducers of DNA re-replication in SW480 colon cancer cells | 340,000 compounds, 1.8% hits | Potency, µM (titrated, usually from 46.1 µM), for inactives: top-dose re-replication activation, most hits filed as activators | SW480 DNA re-replication, Hoechst DNA content imaging, 48 h; also: % of control where 0% means no effect; nearly all actives have a fitted effect of over 55% in size
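250 cells/well; 23 nL cpd via pin tool; 48 hr, 37 C, 5% CO2; Hoechst 40 min; imager read of total nuclear intensity, ex 405/em 500-530 nm.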
KB-3-1 cytotox = kills parental KB-3-1 adenocarcinoma cells. Potency, µM (top dose mostly 46.1 µM), most hits filed as cytotoxic. AID 1347075. 400,000 compounds, 1.4% hits. KB-3-1 viability, CellTiter-Glo ATP luminescence, 72 h; also: % is scaled to controls: 0 for no effect and ±100 for the full control effect; nearly all actives have a fitted effect of over 60% in size
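Here the drug-naive KB-3-1 line serves as comparator for MDR sub-line selectivity; cells received compound titrations, 72 h at 37 °C, then CellTiter-Glo readout.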
KB-V1 MDR tox = kills drug-selected multidrug resistant KB-V1 cells; KB-V1 MDR cells viability, CellTiter-Glo, 72 h; Potency, µM (titrated, usually from 46.1 µM), actives largely listed as cytotoxic; 400,000 compounds, 3.4% hits; AID 1347076; also: % is scaled to controls: 0 for no effect and ±100 for the full control effect; nearly all actives have a fitted effect of over 60% in size
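Potencies derive from concentration-effect curves fitted to normalized luminescence (CellTiter-Glo) of KB-V1 cells treated for 72 h at 37 degrees C in phenol-red-free DMEM containing 10% FBS.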
MCF10A rerep = DNA re-replication induction in MCF 10a cells; MCF 10A DNA re-replication, Hoechst nuclear intensity, 48 h; Potency, µM (titrated, usually from 46.1 µM), without a hit: top-dose activity, positive = re-replication, hits mostly activators; 350,000 compounds, 2.9% hits; AID 624296; also: % of control where 0% means no effect; nearly all actives have a fitted effect of over 50% in size
The depositor's hits bear a star; i = inactive; ? = inconclusive; · = not tested or not shown; [ ] = dose if it differs, or a comment. Calls follow the shape of the dose curve; as a rule, active = well fitted curve in the direction sought with a large enough effect; inconclusive = small, poorly fitted or top-dose-only effect, or another doubt; inactive = no such curve, though single readings can be large; an effect the other way counts as inactive or inconclusive. Potency is read from the fitted curve at half-maximal effect.

SMILES	ELG1 DNA repair	SW480 rereplic	KB-3-1 cytotox	KB-V1 MDR tox	MCF10A rerep
Cc1occc1-c1nnc(SCC(=O)Nc2nc(-c3ccccc3)cs2)o1	?	?	i	i	18µM*
COc1cc(NC(=O)CSc2nc(C)c(C)c(C)n2)c(C)cc1[N+](=O)[O-]	-20%	-14%	i	15µM*	7%
O=S(=O)(Nc1nc2ccccc2nc1N1CCN(c2ccccc2)CC1)c1ccc(F)cc1	-10%	-695%	?	5.2µM*	15%
Cc1nc(CS(=O)c2ccc(Cl)cc2)cc(NCc2ccc(Cl)cc2Cl)n1 (stereo not drawn)	-22%	-7%	?	?	?
C#CCOc1ccc(/C=C2\SC(=S)N(Cc3cccnc3)C2=O)cc1	12%	15µM*	21µM*	?	21µM*
Cc1ccc(SCc2ccc(C(=O)Nc3cccc([N+](=O)[O-])c3)cc2)cc1	21%	8.2µM*	i	i	4.1µM*
Cc1c(C(=O)NCc2ccc(C#N)cc2)sc(=O)n1Cc1ccccn1	·	·	i	?	·
COCCNC(=O)C(c1ccc(O)cc1)N(Cc1ccccc1)C(=O)CCC(=O)Nc1nccs1 (stereo not drawn)	14%	4%	i	i	-12%
Cc1ccc(NC(=O)N2CCCC(c3nc(-c4ccc(F)cc4)no3)C2)cc1 (stereo not drawn)	-4%	-5%	i	i	0%
COc1cc(OC)cc(C(=O)N[C@H](C(=O)OCC(=O)N2CCN(S(=O)(=O)c3ccc(C)cc3)CC2)C(C)C)c1	·	-15%	i	i	1%
O=S(=O)(c1ccc(Br)c2nsnc12)N1CCOCC1	14%	?	i	i	21µM*
COc1ccc(-c2nnn3c2nc(N2CCCC(C)C2)c2ccccc23)cc1 (stereo not drawn)	·	·	i	?	·
Cc1cccc(N2CCN(C(=O)CSCc3c(C)noc3C)CC2)c1C	10%	14%	3.7µM*	1.8µM*	11%
COc1cc(C#Cc2c(-c3ccccc3OC)oc3ccccc23)cc(OC)c1	?	14%	i	i	?
S=C(Nc1nc2c(s1)CCCC2)NC1CC1	?	-17%	i	i	-1%
CC(=O)NC(C)C12CC3CC(CC(CC(=O)O)(C3)C1)C2 (stereo not drawn)	4%	4%	i	i	-7%
COc1ccc(C2N=C(c3ccccc3)NC(c3ccccc3)=N2)cc1	-2%	?	i	?	2.6µM*
CC(NC(=O)CCC(=O)c1ccc(F)cc1)C1CC2CCC1C2 (stereo not drawn)	-17%	?	i	i	10µM*
CC1(C)Cc2c(C#N)c(N3CCN(C(=O)c4ccccc4Cl)CC3)nc(-c3ccco3)c2CS1	?	9.2µM*	i	i	5.8µM*
COc1ccc(S(=O)(=O)N2Cc3ccccc3CC2C(=O)Nc2nccs2)cc1 (stereo not drawn)	?	-9%	i	21µM*	2%
CCCCn1c(SCC(=O)Nc2cc(NC(=O)c3ccco3)ccc2C)nc2ccccc2c1=O	16µM*	1%	i	?	?
Cc1ccc2nc3c(c(N)c2c1)CCN3C	-4%	28%	i	i	23µM*
COC(=O)C1=C(C)NC(C)=C(C(=O)OC)C1c1ccc(C)o1	0%	2%	i	i	4%
Nc1[nH]n2c(=O)cc(-c3ccccc3)nc2c1N=Nc1ccccc1	6%	6%	8.2µM*	?	?
Cc1ccc2nsnc2c1NC(=O)c1ccc(-c2cc(Cl)ccc2Cl)o1	?	13µM*	?	?	18%
SMILES	ELG1 DNA repair	SW480 rereplic	KB-3-1 cytotox	KB-V1 MDR tox	MCF10A rerep
Cc1ccc(C)c(NC(=S)NCc2cccs2)c1	1%	6%	i	i	3%
O=C(Nc1ccccc1)N1CCc2c([nH]c3ccccc23)C1C(F)(F)F (stereo not drawn)	?	?	i	?	?
O=C(C[C@H]1C[C@H](C(=O)N2CCCCC2)[C@@]2(CCc3ccccc3)c3[nH]c4cc(-c5ccco5)ccc4c3CCN2C1=O)NCCN1CCOCC1	-17%	?	18µM*	?	23µM*
c1ccc(-c2nnsc2-c2ccccc2)cc1	-2%	-23%	i	i	4%
CCOC(=O)c1sc(NC(=O)CSc2nc3c(cc2C#N)CCCCC3)c(C#N)c1C	?	?	i	i	?
C=CCOC(=O)C1=C[C@@H](c2coc3ccccc3c2=O)[C@H](CCCO)[C@@H](OCC)O1	?	-11%	i	i	-2%
Cc1cccn2c(=O)c3cc(C(=O)NC4CCS(=O)(=O)C4)n(Cc4ccccc4)c3nc12 (stereo not drawn)	-28%	2.6µM*	i	i	13µM*
O=P(CO)(Cc1ccccc1)Cc1ccccc1	13%	-4%	i	i	-4%
COc1cccc(-c2cc(C(=O)Nc3cc(C)n(Cc4ccc(Cl)cc4)n3)no2)c1	?	?	i	?	?
O=C(c1nnsc1S(=O)(=O)c1ccc(Cl)cc1)N1CCOCC1	-21%	?	?	i	3.5µM*
COc1ccc(Cl)cc1NC(=O)N1CCN(S(=O)(=O)c2ccc3c(ccn3C)c2)CC1	·	·	i	i	·
O=c1oc(-c2ccccc2)cc(Cl)c1Cl	?	9.2µM*	?	?	2.9µM*
CCOc1ccc2c(c1)C(C)=CC(C)(C)N2S(=O)(=O)c1ccc(F)cc1	-11%	?	7.3µM*	?	?
CC(C)n1nc(C(=O)Nc2ccccc2N2CCOCC2)c2ccccc2c1=O	?	-6%	i	3.7µM*	?
OC(CN(c1ccccc1)c1ccccc1)Cn1cnc2ccccc21 (stereo not drawn)	?	-2%	?	18µM*	6%
COC(=O)c1ccc(Oc2cc(C)nc(Cl)n2)cc1	14%	?	i	i	0%
CCn1c(SCC(=O)N(C)CC(=O)Nc2ccc(OC)cc2)nnc1-c1ccco1	-19%	-3%	i	i	0%
Brc1cc2c(cc1C1Nc3ccccc3C3C=CCC31)OCO2 (stereo not drawn)	-9%	16µM*	?	?	?
Cc1ccc(NC(=O)c2ccc([N+](=O)[O-])o2)cc1C	?	?	18µM*	i	9.2µM*
CCN1/C(=C/c2ccc3cc(C)ccc3[n+]2CC)Sc2ccccc21	?	-8%	1.6µM*	i	14%
COc1cc(/C=N\Nc2ccc([N+](=O)[O-])cc2)ccc1OCC(=O)Nc1ccc(C)c(C)c1	?	21µM*	?	i	5.8µM*
CCOC(=O)Cc1c(C)nc2c(-c3ccc(OC)c(OC)c3)c(C)nn2c1C	·	·	i	?	·
COc1ccc(-c2csc3ncnc(N4CCN(S(=O)(=O)c5cccs5)CC4)c23)cc1	?	?	?	?	25%

Assay outcomes from PubChem.
